# High-throughput results deposited in PubChem BioAssay by National Center for Advancing Translational Sciences (NCATS).
# Sampled rows, rich in hits. Any-hit rate of the full collection: about 2.9%.
# IDH1 R132H inh – qHTS for Inhibitors of mutant isocitrate dehydrogenase 1 (IDH1): qHTS | AID 602179, 2012 | Potency, µM (highest dose often 76.6 µM), hits mostly inhibitors | IDH1-R132H enzyme, NADPH consumption, diaphorase/resazurin fluorescence | actives 0.093% (n = 390,000) | Isocitrate dehydrogenase [NADP] cytoplasmic (Homo sapiens), O75874; also: nearly all actives have a fitted effect of over 65% in size
#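 IDH1-R132H (0.5 ug/mL dispensed) in pH 7.5 Tris buffer was preincubated 30 min with compound, then given a substrate mix of 0.016 mM NADPH and 2 mM alpha-KG for 80 min at room temperature; remaining NADPH was read by diaphorase/resazurin fluorescence.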
# B2AR arrestin – qHTS assay of beta-arrestin-biased ligands of beta2-adrenergic receptor; actives 0.02% (n = 330,000); AID 492947, 2010; Potency, µM (series often up to 46.1 µM), usual class: activators; beta-arrestin recruitment to beta2AR, cell-based reporter; also: nearly all actives have a fitted effect of over 65% in size
# Target sequence (P07550 whole entry, looked up): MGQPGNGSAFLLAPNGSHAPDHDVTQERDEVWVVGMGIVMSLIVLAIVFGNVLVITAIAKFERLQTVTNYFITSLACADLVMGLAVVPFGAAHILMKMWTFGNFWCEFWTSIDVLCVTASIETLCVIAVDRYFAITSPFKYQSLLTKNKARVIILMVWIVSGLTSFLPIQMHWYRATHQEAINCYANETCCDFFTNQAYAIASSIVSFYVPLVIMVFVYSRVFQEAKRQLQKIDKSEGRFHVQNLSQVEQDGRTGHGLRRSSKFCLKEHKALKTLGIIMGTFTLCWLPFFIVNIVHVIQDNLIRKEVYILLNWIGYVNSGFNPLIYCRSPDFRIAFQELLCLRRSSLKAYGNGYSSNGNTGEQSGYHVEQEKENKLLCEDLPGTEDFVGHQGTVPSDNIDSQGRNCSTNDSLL
# D3 ag – qHTS of D3 Dopamine Receptor Agonist: qHTS | D(3) dopamine receptor (Homo sapiens), P35462 | D3R DiscoveRx beta-arrestin cells, luminescence, 90 min | max activation, % | actives 0.58% (n = 410,000) | AID 652048, 2013; in the data active = max activation above about 30%
#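 Agonist mode: compounds and dopamine controls were applied to plated cells for 90 min at 37 degrees C after an overnight attachment at 1500 cells/well. Luminescent read-out followed 30 - 60 minutes at room temperature with DiscoveRx detection reagent.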
# DRD3 antagonist – qHTS of D3 Dopamine Receptor Antagonist: qHTS; AID 652054, 2013; actives 2.5% (n = 360,000); D3R cells, DiscoveRx beta-arrestin luminescence, antagonist mode; hits give low values; max response, negative = inhibition, %; in the data active = max response below about -50%; inconclusive = no clear call, values can overlap the other calls
#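 Cells expressing the human receptor were seeded at 1500 cells/well, incubated overnight at 37 degrees C in 5% CO2, then exposed to library compounds with dopamine controls for 90 minutes at 37 degrees C before luminescent detection.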
# Integrin act MD – qHTS for Activators of Integrin-Mediated Alleviation for Muscular Dystrophy; actives 0.064% (n = 350,000); alpha7betagal myoblasts, beta-gal FDG fluorescence, 48 h; AID 624291, 2012; Potency, µM (highest dose often 38.3 µM), most hits filed as activators; also: nearly all actives have a fitted effect of over 60% in size
#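 alpha7betagal+/- myoblasts (passage 13, 250/well) treated 48 h at 37C with compounds at 1:260 dilution of DMSO stock. Lysed, then beta-galactosidase activity read as FDG fluorescence (ex 480/em 540) after 30 min, with pre-read for autofluorescence.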
# Hits are given with their value; - = inactive; ? = inconclusive; . = no result given. Unless noted, calls follow the shape of the dose curve; as a rule, active = well fitted curve in the direction sought with a large enough effect; inconclusive = small, poorly fitted or top-dose-only effect, or another doubt; inactive = no such curve, though single readings can be large; an effect the other way counts as inactive or inconclusive.
SMILES,IDH1 R132H inh,B2AR arrestin,D3 ag,DRD3 antagonist,Integrin act MD
CCc1ccc(OC2(C)CCN(Cc3ccc4c(c3)OCCO4)C2)cc1 (configuration not stated),.,.,-,-,.
COc1ccc(NC(=O)CSc2nc3c([nH]c4ccccc43)c(=O)n2-c2ccccc2)c(OC)c1,-,.,-,.,.
CC(C)C1NCCc2c1sc1ccccc21 (configuration not stated),-,.,-,-61.2,-
COc1ccc(N2CCN(c3ncnc4onc(C)c34)CC2)cc1,-,.,-,.,.
C#CCOCCOCCOCCNc1nc(N2CCN(C(=O)Cn3cc(CCO)nn3)CC2)nc(N2CCN(C(=O)[C@H]([C@@H](C)CC)n3cc(CCCN=C(N)N)nn3)CC2)n1,-,.,53,-,-
Cn1cccc1-c1cc(C(=O)N/N=C/c2ccccc2Cl)[nH]n1,-,-,-,-78,-
CSCCC(C(=O)Nc1c(C)cccc1C)N(Cc1ccccc1)Cc1ccccc1 (configuration not stated),.,.,-,-,.
Cc1ccc(SCc2[nH]nc3c2C(c2cccnc2)C(C#N)=C(N)O3)cc1 (configuration not stated),-,-,-,-,-
CCC1CCCCN1S(=O)(=O)c1ccc(C(=O)Nc2nnc(-c3ccccc3Cl)o2)cc1 (configuration not stated),-,-,-,-86,-
O=C(COc1ccccc1)N1CCN(C(=O)c2ccco2)CC1,-,-,-,-,-
O=C1NC[C@H](c2ccccc2)OC(=O)[C@@H](Cc2ccc(F)cc2)CC/C=C/C[C@@H]1CC(=O)N(CCO)Cc1ccccc1,-,-,-,-70,-
CCOC(=O)c1sc(NS(=O)(=O)c2ccccc2)nc1C,-,-,-,-60.2,-
CCOC(=O)C(=CNc1cccnc1Oc1ccc(C)c2c1CCC2)C(=O)OCC,-,-,37,-,-
CC(C)(C)OC(=O)C[C@H]1C/C=C\C[C@@H](CC(=O)NCCO)C(=O)NC[C@H](c2ccccc2)OC1=O,-,-,-,-,-
NC1(C(=O)O)CC1,-,.,-,-75,.
COC(=O)c1cc2sc(C)cc2n1Cc1ccc(Br)cc1F,.,.,-,.,.
CC1CCC(NC(=O)Cn2c(=O)oc3ccccc32)CC1 (configuration not stated),-,-,-,-51,-
CC1(Oc2cccc(C#N)c2)CCN(Cc2ccc(-c3ccccn3)cc2)C1 (configuration not stated),.,.,-,-,.
COc1cccc2c1Oc1ncccc1N(C(=O)Nc1ccc(F)c(Cl)c1)C2,-,.,-,.,.
COc1ccc(-c2ccc3c(N)c(C(=O)NCc4ccc(Cl)cc4)sc3n2)cc1,-,.,-,.,.
COc1cccc(-n2nnnc2S(C)(=O)=O)c1,-,-,-,-77,-
COCc1cc(=O)[nH]c(SCCS(=O)(=O)c2ccc(C)cc2)n1,-,-,-,-,-
CSc1ccc(C2=CC(=O)C[C@H](c3ccc4c(c3)OCO4)C2)cc1,-,-,-,-52,-
Cc1ccc(NS(=O)(=O)c2cccc(C(=O)NCC(c3cccs3)N(C)C)c2)cc1 (configuration not stated),-,-,-,-,-
CN(C)Cc1c(C(=O)N/N=C/c2cccc(OCc3c(F)cccc3Cl)c2)nnn1-c1nonc1N,-,-,-,-,-
SMILES,IDH1 R132H inh,B2AR arrestin,D3 ag,DRD3 antagonist,Integrin act MD
CC(=O)Nc1c(C)ccc2nsnc12,-,-,-,-77,-
CCCN1C(=O)C2(c3ccccc31)c1c(oc3ccccc3c1=O)C(=O)N2CCO (configuration not stated),-,.,-,.,.
CN(C)/C=C/C(=O)c1ccc2noc(-c3ccc(F)cc3)c2c1,-,-,-,-,-
COc1ccccc1Nc1c2c(nc3ccc(NC(=O)c4ccccc4F)cc13)CCCC2,-,.,-,.,.
CC(CNC(=O)Cn1ncc2c3ccccc3n(Cc3cccc(Cl)c3)c2c1=O)c1ccccc1 (configuration not stated),-,.,-,.,.
Cn1c(=O)cc(N2CCN(C(=O)c3ccco3)CC2)[nH]c1=O,-,-,-,-113,-
S=c1[nH]nc(-c2ccccn2)n1/N=C/c1ccc(Cl)cc1,-,-,-,-,-
Cn1c(NCC(O)c2ccccc2)nc2c1c(=O)n(Cc1ccc(Cl)c(Cl)c1)c(=O)n2C (configuration not stated),-,.,33,?,-
CC(=O)N1CCN(Cc2nc3scc(-c4ccccc4)c3c(=O)[nH]2)CC1,-,-,-,-,-
CC(C(=O)Nc1ccc(C#N)cc1)N(C)CC(=O)Nc1cccc(F)c1 (configuration not stated),-,-,-,-,4µM
O=C(Nc1ccc2c(c1)OCCO2)C(C1CC1)N1CCN(C/C=C/c2ccccc2)CC1 (configuration not stated),.,.,-,-59,.
COc1ccc2cc(C(=O)NCc3ccc4c(c3)CCN4C(=O)c3ccc(C)cc3)[nH]c2c1,-,.,-,.,.
CCN(CC)C(=O)CSc1nc2c(sc(=S)n2-c2ccc(C)cc2C)c(=O)[nH]1,-,-,-,-,-
CN1CCN(NC(=O)CN2C(=O)/C(=C/c3ccccc3Cl)SC2=S)CC1,-,-,-,-64,-
Cc1cc(F)ccc1-c1cc(C(=O)NCc2ccccc2)[nH]n1,.,.,-,-89,.
CCCCN1C(=O)C(CC(=O)NC2CCCCC2)CC(C(=O)N2CCOCC2)=C1C (configuration not stated),.,.,-,-54,.
CC(C)C(=O)N1C2CCC1CC(O)(c1ccc(F)cc1)C2 (configuration not stated),-,-,-,-67.0,-
CCc1ccccc1NC(=O)c1cc(S(=O)(=O)N2CCC(C)CC2)cn1C,-,.,62.0,.,.
Cc1ccc2nc(-c3ccccc3)c(Cc3ccccc3C(F)(F)F)n2c1,.,.,-,-54,.
Cc1ccc(C)c(OCCCCN2CCNCC2)c1C,-,-,-,-,-
CCN(CC)CCOc1ccc(Cc2ccccc2)cc1,.,.,-,.,.
C[C@@H]1CN([C@@H](C)CO)C(=O)c2cc(Br)cnc2O[C@@H]1CN(C)S(C)(=O)=O,-,.,-,-,-
O=c1[nH]c2cc3c(cc2cc1C(c1nnnn1Cc1ccccc1)N1CCCCCC1)OCCO3 (configuration not stated),-,-,-,-,-
CCOc1ccc(-c2nonc2NC(=O)c2oc3ccc(Cl)cc3c2C)cc1,-,.,-,.,.
CSc1ccc(OC2(C)CCN(Cc3ccc(-c4ccccn4)cc3)C2)cc1 (configuration not stated),.,.,-,-55,.
O=C1CC(C(F)(F)F)=NN1,-,-,33,-,-
